High-throughput results from PubChem.
Only a selection was taken, and hits are over-represented in it overall.
HTT ATP protect = Huntington cell model cytoprotection by ATP luminescence. PC12 HTT-Q103 induced, cytoprotection, ATP luminescence, 40 h. actives 0.14% (n = 230,000). Potency, µM (doses to about 56.4 µM), without a hit: cytoprotection (ATP increase), actives largely listed as activators; note: % of control where 0% means no effect; nearly all actives have a fitted effect of over 45% in size
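Rat PC12, Q103 Htt exon1-GFP fusion, ecdysone promoter; tebufenozide inducer 100 nM final; compound titration; qHTS, 1500 cells/well; ATPlite luminescent read.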
PINK1 expr mod = PINK1 expression modulation | PINK1 immunofluorescence, high-content cytometry, 24 h | Potency, µM (titrated, usually from 76.6 µM), inactives show top-dose activation (PINK1 increase), hits mostly activators | actives 0.2% (n = 410,000) | AID 624263; active = well fitted activation curve with a large enough effect; inconclusive = small, poorly fitted or top-dose-only effect; cell line not stated here; note: % of control where 0% means no effect; nearly all actives have a fitted effect of over 65% in size
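Decision-based qHTS: stable cells, 24 h exposure to five compound concentrations, CCCP as control. Fixed cells stained for PINK1 plus nuclear, mitochondrial and cell markers, cytometer read.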
Epigenetic reg = epigenetic control regulation, reporter derepression; murine LDR cells, GFP reporter derepression, 30 h; Potency, µM (series often up to 53.9 µM), inactives show top-dose GFP activation, usual class: activators; actives 0.2% (n = 280,000); AID 1865; note: % of control where 0% means no effect; nearly all actives have a fitted effect of over 60% in size
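Reporter derepression read as number of fluorescent GFP-positive objects, 20-120 um in size, counted by laser-scanning cytometer. Mouse LDR line with an epigenetically silenced CMV-GFP locus; compound incubation 30 h, 37 C.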
HTT aggregate = mutant huntingtin aggregation inhibition; AID 1688; actives 1.1% (n = 220,000); PC12 HttQ103-GFP aggregates, Acumen cytometry, 40 h; Potency, µM (top dose mostly 46.1 µM), inactives show top-dose activity change, negative = inhibition, usual class: inhibitors; note: % is set by controls: 0 for no effect and ±100 for the full control effect; nearly all actives have a fitted effect of over 60% in size
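Huntingtin Q103 exon 1–GFP aggregates in induced PC12 cells (100 nM tebufenozide) were quantified by cytometry from lysates, with compounds dosed in titration.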
* marks the source's active call; other numbers are inactive results; ? = inconclusive; · = no result shown; ! = not active in a repeat; [ ] = another dose, or the depositor's remark. Unless noted, calls come from the whole dose curve; as a rule, active = well fitted curve in the direction sought with a large enough effect; inconclusive = small, poorly fitted or top-dose-only effect, or another doubt; inactive = no such curve, though single readings can be large; an effect the other way counts as inactive or inconclusive. Potency is the fitted concentration of half-maximal effect.

SMILES	HTT ATP protect	PINK1 expr mod	Epigenetic reg	HTT aggregate
c1ccc(-c2cnn3c(-c4ccccc4)c(-c4ccccc4)nc3n2)cc1	34.9%[10 µM]	?	2.82µM*	-8.0%
COCCNC(=O)c1ccc2c(Cl)c3c(nc2c1)CCC3	·	-1.6%	·	·
Cc1cc(/C=N/n2cnnc2)c(C)n1-c1ccc(OCc2ccc(F)cc2)cc1	-29.5%[10 µM]	·	-1.0%	7.08µM*
O=C(Cn1c2ccccc2c(=O)c2ccccc21)N/N=C/c1cc([N+](=O)[O-])ccc1N1CCCCCC1	-33.4%	?	20µM*	?
c1ccc(-c2nc3nonc3nc2-c2ccccc2)cc1	-140.4%	-0.6%	4.9%	3.16µM*
Cc1sc2ncn(CCn3cnc4sc(C)c(C)c4c3=O)c(=O)c2c1C	6.4%	-0.7%	-2.1%	0.447µM*
CC1CN(S(=O)(=O)c2ccc(C(=O)Nc3nnc(-c4ccc5c(c4)CCCC5)o3)cc2)CC(C)O1 (centres undefined)	-106.9%	1.7%	6.7%	3.55µM*
N#CCSc1nnc(C2CCCCC2)n1-c1ccccc1	0.5%	-1.6%	-0.4%	-7.9%
S=C(NN=Cc1ccccn1)N(Cc1ccccn1)Cc1ccccn1	·	19.4%	·	·
CC(C)CCn1cnc2c1c(=O)n(C)c(=O)n2C	-9.7%[0.074 µM]	-1.8%	-1.2%	-22.7%
Cc1ccn2c(-c3csc(NCc4ccccc4)n3)c(C)nc2c1	25.9%[1.9 µM]	3.5%	1.2%	11.2µM*
COc1cc(/C=N/NC(=O)c2cc(-c3cccn3C)n[nH]2)cc(OC)c1OC	?	1.8%[38.3 µM]	-1.2%	?
CC(=O)c1cccc(NC(=O)/C=C/c2ccc([N+](=O)[O-])s2)c1	?	18.2%	3.98µM*	?
CC1=C(c2ccc(NN=C(C#N)C#N)cc2)NNC(=O)C1	-52.1%	·	·	12.6µM*
O=C(NCc1cccnc1)C1Cc2c(-c3ccc(Cl)cc3)ccnc2O1 (centres undefined)	·	6.0%	·	·
Cc1ccnc(N/C=C(\C#N)c2nc(-c3cccc(Br)c3)cs2)c1	-18.3%[10 µM]	20.2%[38.3 µM]	15.8µM*	-1.9%
Oc1ccc2ccccc2c1/C=N/Nc1ccccc1	41.9%[10 µM]	6.0%	0.0%	?
CCC(C)Sc1ccc(-c2nc3ccc(C)cn3c2NCc2ccccc2)cc1OC (centres undefined)	·	15.8µM*	·	·
CCCNCc1cc(Br)ccc1OCC(=O)NCCc1ccccc1	·	2.4%	-2.9%	-9.6%
N[C@H](Cc1c[nH]c2ccccc12)C(=O)O	-110.8%	·	-2.4%	31.6µM*
COC(=O)CCCNC(=O)c1ccc2[nH]c(C)c(C)c2c1	-10.6%	1.2%	-0.8%	1.26µM*
CS(=O)(=O)c1ncc(Cl)c(C(=O)Nc2ccc(OC(F)F)cc2)n1	·	-1.7%	·	·
COc1ccc(-n2c(C)nc3c(cnn3-c3ccc(Cl)cc3)c2=O)cc1	-64.4%	-1.3%	-1.9%	12.6µM*
Cn1c(=N)n(CC(=O)O)c2ccccc21	0.2%	0.3%	-1.1%	5.62µM*
COc1cccc2[nH]c3c(N4CCC5(CC4)OCCO5)ncnc3c12	29.4%[10 µM]	3.3%	1.5%	-2.0%[9.22 µM]
SMILES	HTT ATP protect	PINK1 expr mod	Epigenetic reg	HTT aggregate
c1ccc2c(c1)CCN(c1ncnc3c1[nH]c1ccccc13)C2	-72.3%	2.5%	7.5%	11.2µM*
O=C1N=C(N2CCOCC2)S/C1=C/c1ccc(-c2ccc(F)cc2)o1	37.3%[10 µM]	1.6%	1.1%	7.4%[9.22 µM]
O=C1CC(c2ccccc2)Cc2nc3nc(C(F)(F)F)nn3cc21 (centres undefined)	-6.9%	?	7.4%	12.6µM*
Cc1sc(NC(=O)C2=COCCO2)c(C(N)=O)c1C	·	-0.7%	·	·
CCN(CC)c1ccc(-c2nn3c(-c4n[nH]c5c4CCC5)nnc3s2)cc1	-93.7%	-2.5%	5.4%	12.6µM*
COc1ccc(NC(=O)c2cc3nc(-c4ccccc4)cc(-c4ccccc4)n3n2)c(OC)c1	-21.0%	2.8%	-3.1%	16.3%
CCSc1nc2c(c(=O)n1Cc1ccccc1)SC(C)C2 (centres undefined)	5.1%	·	0.0%	28.2µM*
CCC(C)n1c(NC(=O)c2ccccc2)c(C#N)c2nc3ccccc3nc21 (centres undefined)	-85.3%	?	20µM*	?
CN(C)c1ccc(/C=C/c2cncc3ccccc23)cc1	·	0.0%	·	·
O=[N+]([O-])c1ccc(NN=Cc2ccc(O)cc2)nc1	·	5.3%	·	·
CCN(c1ccc(NS(=O)(=O)c2cc(Cl)ccc2Cl)cc1)C(C)C	1.4%[10 µM]	?	5.7%	10µM*
CC1CCN(S(=O)(=O)c2ccc3c(c2)C(=NO)c2cc(S(=O)(=O)N4CCC(C)CC4)ccc2-3)CC1	-92.5%	-2.4%	-1.2%	3.16µM*
N#CC(C#N)=C(Nc1ccc(F)cc1)SCc1cccc(Br)c1	-64.4%[10 µM]	?	1.1%	2.24µM*
CN(C)c1ccc(/C=C/c2c[n+](C)cc3ccccc23)cc1	·	44.7µM*	·	·
CCC(C)Sc1ccc(-c2nc3ccc(Cl)cn3c2NCc2ccccc2)cc1 (centres undefined)	·	4.4%	·	·
Cc1occc1-c1nnc(SCC(=O)Nc2nc(-c3ccccc3)cs2)o1	2.2%[10 µM]	10µM*	6.2%	-0.4%
Cc1onc(-c2ccccc2)c1C(=O)Nc1cccc(S(=O)(=O)NC2=NCCC2)c1	·	-0.5%	·	·
COc1ccc(C(=O)/C=C/Nc2ccc([N+](=O)[O-])cc2C)c(OC)c1	10.9%[10 µM]	?	?	6.0%
Cc1ccccc1NC(=O)/C=C/c1ccc([N+](=O)[O-])s1	·	3.7%	3.55µM*	?
CC1(C)COC(c2ccc(F)c([N+](=O)[O-])c2)=N1	16.9%[10 µM]	0.2%	?	35.5µM*
CC1=C(C)CC(C(=O)Nc2cccc([N+](=O)[O-])c2)C(C(=O)O)C1 (centres undefined)	·	-2.5%	0.0%	-2.4%
CN1CCN(C2=CC3=CC(=C(C#N)C#N)CCC3CC2)CC1 (centres undefined)	-11.9%	?	?	0.316µM*
NC1=NC(=O)/C(=C/c2ccc(Br)cc2)S1	·	-0.2%	·	·
O=C1N/C(=C/c2cccs2)C(=O)N1Cc1ccccc1F	-36.8%	1.5%	0.8%	11.6%
CCOC(=O)N1CCN(C(=S)NC(=O)c2ccnn2C)CC1	-1.3%[10 µM]	0.7%	0.0%	7.7%
SMILES	HTT ATP protect	PINK1 expr mod	Epigenetic reg	HTT aggregate
Cc1cc(/C=N/n2cnnc2)c(C)n1-c1ccccc1	-12.5%	2.0%	-1.0%	11.4%
O=C1c2ccsc2SCCN1Cc1c(F)cccc1Cl	·	0.0%	·	·
Cc1ccc(C)c2nc(SCC(=O)Nc3ccc4c(c3)OCO4)c(C#N)cc12	6.7%[10 µM]	0.1%	-0.1%	10.8%[9.22 µM]
O=C(Cc1ccc(F)cc1)NCC1CCCO1 (centres undefined)	-6.7%[10 µM]	1.1%	1.1%	27.1%[9.22 µM]
Cc1cc(-c2ccccc2)nc(N/N=C/c2ccccc2)n1	·	5.9%	·	·
CCOC(=O)c1ccc(NC(=O)COc2ccc(S(=O)(=O)NC(C)C)cc2)cc1	-1.6%[0.074 µM]	6.0%[38.3 µM]	-1.1%	-21.6%
CN(C)c1ccc(NS(=O)(=O)c2cc(Cl)ccc2Cl)cc1	0.794µM*	5.9%	0.0%	?
Cc1sc2ncn(CCC(=O)O)c(=O)c2c1C	2.6%	0.9%	-3.1%	-1.5%[9.22 µM]
CN(C)c1ccc(/C=C/c2ccc3c4ccccc4ccc3[n+]2-c2ccccc2)cc1	-45.4%[10 µM]	8.91µM*!	7.1%	3.98µM*
c1ccc(C(NCCNC(c2ccccc2)c2ccccc2)c2ccccc2)cc1	-40.3%	39.8µM*	3.9%	·
